Experiment [1] addresses Nuclear receptor coactivator 3 (Homo sapiens) (UniProt Q9Y6Q9). Description: SRC3 coactivator transcriptional activity inhibitors, confirmation, cell-based, luminescence, quadruplicate (AID 588792;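 active means mean inhibition over 43.08%, the solvent-only control mean plus 3 SD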;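 further: 0% = DMSO treated cells and 100% = gossypol at 36 µM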). The conditions noted are these: HEK293 GAL4-SRC3 luciferase reporter, at 3.6 µM, active compounds read high.
In experiment [2] the test system is transactivating tegument protein VP16 (Human herpesvirus 1), Gal4-VP16 luciferase reporter. Description: VP16 transactivation inhibitors, counter-screen for SRC3 inhibitor project, cell-based, luminescence, high throughput (AID 588794; in the data active means inhibition above about 30%). The conditions noted are these: mammalian cells, VP16-driven luciferase reporter luminescence; at 3.6 µM; active compounds read high.

The target in experiment [3] is Nuclear receptor coactivator 1 (Homo sapiens) (UniProt Q15788). Description: SRC1 coactivator transcriptional activity inhibitors, confirmation, cell-based, luminescence, quadruplicate (AID 588820;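 active means mean inhibition above 46.68%, the untreated control wells mean plus 3 SD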;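 further: 0% = DMSO wells and 100% = gossypol 36 µM treated wells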). The following applies: HEK293 GAL4-SRC1 luciferase reporter, at 3.6 µM, active compounds read high.
Chain of Nuclear receptor coactivator 1 (Homo sapiens) (Q15788 whole entry, looked up, the tested form may be a part): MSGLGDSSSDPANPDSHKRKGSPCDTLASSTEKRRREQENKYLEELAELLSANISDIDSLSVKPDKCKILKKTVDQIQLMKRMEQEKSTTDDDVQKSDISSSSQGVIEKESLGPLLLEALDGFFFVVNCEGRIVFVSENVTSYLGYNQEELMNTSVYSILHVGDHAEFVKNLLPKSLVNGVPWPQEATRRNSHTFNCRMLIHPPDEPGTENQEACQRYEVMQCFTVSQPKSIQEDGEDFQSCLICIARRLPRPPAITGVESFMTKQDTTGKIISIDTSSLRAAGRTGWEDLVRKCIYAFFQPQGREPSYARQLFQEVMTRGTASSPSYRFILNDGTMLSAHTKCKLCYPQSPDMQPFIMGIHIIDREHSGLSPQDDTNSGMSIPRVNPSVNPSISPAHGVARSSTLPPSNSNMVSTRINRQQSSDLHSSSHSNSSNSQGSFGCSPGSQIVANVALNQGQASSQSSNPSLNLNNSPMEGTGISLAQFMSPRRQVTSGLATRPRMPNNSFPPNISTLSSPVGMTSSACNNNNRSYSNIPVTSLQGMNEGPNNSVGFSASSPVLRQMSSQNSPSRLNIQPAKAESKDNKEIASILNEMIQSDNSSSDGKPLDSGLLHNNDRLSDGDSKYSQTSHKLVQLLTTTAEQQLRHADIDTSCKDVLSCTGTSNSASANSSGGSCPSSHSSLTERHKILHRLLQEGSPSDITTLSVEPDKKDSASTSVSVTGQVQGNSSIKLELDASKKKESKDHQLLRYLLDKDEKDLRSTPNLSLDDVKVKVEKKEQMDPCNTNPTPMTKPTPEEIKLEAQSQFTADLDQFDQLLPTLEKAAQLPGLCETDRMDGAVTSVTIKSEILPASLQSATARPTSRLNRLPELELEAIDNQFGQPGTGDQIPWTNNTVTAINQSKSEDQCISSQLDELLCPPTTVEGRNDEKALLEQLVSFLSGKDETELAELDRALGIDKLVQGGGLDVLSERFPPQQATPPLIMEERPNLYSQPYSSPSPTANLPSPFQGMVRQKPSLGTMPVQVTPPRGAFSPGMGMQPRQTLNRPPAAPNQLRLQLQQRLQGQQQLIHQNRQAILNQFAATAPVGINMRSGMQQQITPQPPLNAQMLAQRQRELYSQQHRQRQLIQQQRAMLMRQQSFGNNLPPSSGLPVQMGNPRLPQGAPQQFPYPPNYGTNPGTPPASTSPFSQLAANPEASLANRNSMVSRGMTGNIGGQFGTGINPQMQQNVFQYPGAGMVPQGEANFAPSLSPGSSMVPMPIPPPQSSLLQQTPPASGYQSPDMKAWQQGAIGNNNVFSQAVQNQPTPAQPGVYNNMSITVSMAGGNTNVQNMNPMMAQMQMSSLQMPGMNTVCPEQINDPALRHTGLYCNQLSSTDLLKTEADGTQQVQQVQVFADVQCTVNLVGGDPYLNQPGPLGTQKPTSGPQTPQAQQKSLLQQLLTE
Experiment [4] can be described thus: VP16 transactivation inhibitors, counter-screen for SRC1 inhibitor project, cell-based, luminescence, high throughput (AID 588824; in the data active means inhibition above about 25%). The conditions noted are these: cell-based VP16 transactivation luciferase luminescence; at 3.6 µM; active compounds read high.
The nature of experiment [5]: StAR promoter reporter inhibitors, counter-screen for LRH-1 inverse agonist project, cell-based, luminescence, high throughput (AID 651611; in the data active means inhibition above about 28%). The following applies: StAR promoter luciferase reporter counterscreen, at 3.6 µM, active compounds read high.
Experiment [6] deals with Nuclear receptor subfamily 5 group A member 2 (Homo sapiens) (UniProt O00482). Description: LRH-1 (NR5A2) inverse agonists, retest, confirmation, cell-based, luminescence (AID 651613; in the data active means inhibition above about 42%;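 further: HEK293T cells co-transfected with LRH-1 and StAR promoter luciferase reporter; 0% = vehicle wells and 100% = parental cells lacking receptor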). The conditions noted are these: cell-based LRH-1 luciferase reporter, inverse agonism; at 3.6 µM; active compounds read high.
Chain of Nuclear receptor subfamily 5 group A member 2 (Homo sapiens) (O00482 whole entry, looked up): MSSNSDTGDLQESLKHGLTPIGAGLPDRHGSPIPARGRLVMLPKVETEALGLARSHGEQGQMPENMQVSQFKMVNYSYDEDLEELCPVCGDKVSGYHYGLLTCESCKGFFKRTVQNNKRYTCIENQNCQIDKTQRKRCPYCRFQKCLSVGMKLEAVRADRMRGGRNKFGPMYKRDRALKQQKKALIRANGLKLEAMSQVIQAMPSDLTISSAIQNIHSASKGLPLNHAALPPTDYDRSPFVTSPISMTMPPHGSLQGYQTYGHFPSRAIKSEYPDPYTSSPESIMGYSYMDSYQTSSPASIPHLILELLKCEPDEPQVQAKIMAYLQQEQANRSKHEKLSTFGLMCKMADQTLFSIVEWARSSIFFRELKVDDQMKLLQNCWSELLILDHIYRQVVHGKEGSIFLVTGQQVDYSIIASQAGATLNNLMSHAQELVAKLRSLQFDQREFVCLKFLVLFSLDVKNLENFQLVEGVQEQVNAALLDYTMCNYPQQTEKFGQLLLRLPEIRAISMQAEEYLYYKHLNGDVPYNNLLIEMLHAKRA
Experiment [7] concerns the target Steroidogenic factor 1 (Homo sapiens) (UniProt Q13285). Description: SF1 (NR5A1) inverse agonists, counter-screen for LRH-1 inverse agonist project, cell-based, luminescence, high throughput (AID 651614; in the data active means inhibition above about 44%;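 further: cells cotransfected with StAR promoter reporter and SF1 expression vector; 0% = vehicle on cells with receptor and 100% = vehicle on cells lacking receptor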). The conditions noted are these: cell-based SF1 luciferase reporter, at 3.6 µM, active compounds read high.
Experiment [8] is described as follows: VP16 transactivation reporter inhibitors, counter-screen for LRH-1 inverse agonist project, cell-based, luminescence, high throughput (AID 651615). The conditions noted are these: Gal4-VP16 luciferase reporter cells, at 3.6 µM, active compounds read high.

For 16 compounds, inhibition results are on record in PubChem BioAssay.

The structures appear in SMILES notation. Where “and” joins values, the source holds several entries; their conditions need not be identical. Equal entries are not always repeated. A number with no mark means an inactive call. Calls of active or inactive are those of the source. Unless noted, no stated cut-off is given here; in the data, active means inhibition above about 33%; inactive means the rest.

Chain of Steroidogenic factor 1 (Homo sapiens) (Q13285 whole entry, looked up, the tested form may be a part): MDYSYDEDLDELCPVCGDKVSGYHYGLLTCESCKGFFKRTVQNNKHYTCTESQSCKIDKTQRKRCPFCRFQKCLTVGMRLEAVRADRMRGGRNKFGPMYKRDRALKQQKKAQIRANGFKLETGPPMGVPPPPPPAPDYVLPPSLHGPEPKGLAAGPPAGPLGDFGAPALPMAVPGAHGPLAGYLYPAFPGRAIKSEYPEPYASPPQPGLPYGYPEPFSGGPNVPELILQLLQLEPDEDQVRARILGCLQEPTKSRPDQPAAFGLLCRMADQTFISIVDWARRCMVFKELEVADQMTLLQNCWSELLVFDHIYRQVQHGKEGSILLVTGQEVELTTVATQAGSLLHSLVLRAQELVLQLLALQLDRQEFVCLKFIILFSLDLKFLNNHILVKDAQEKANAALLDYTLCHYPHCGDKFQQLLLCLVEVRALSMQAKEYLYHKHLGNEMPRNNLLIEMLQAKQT
Chain of Nuclear receptor coactivator 3 (Homo sapiens) (Q9Y6Q9 whole entry, looked up, the tested form may be a part): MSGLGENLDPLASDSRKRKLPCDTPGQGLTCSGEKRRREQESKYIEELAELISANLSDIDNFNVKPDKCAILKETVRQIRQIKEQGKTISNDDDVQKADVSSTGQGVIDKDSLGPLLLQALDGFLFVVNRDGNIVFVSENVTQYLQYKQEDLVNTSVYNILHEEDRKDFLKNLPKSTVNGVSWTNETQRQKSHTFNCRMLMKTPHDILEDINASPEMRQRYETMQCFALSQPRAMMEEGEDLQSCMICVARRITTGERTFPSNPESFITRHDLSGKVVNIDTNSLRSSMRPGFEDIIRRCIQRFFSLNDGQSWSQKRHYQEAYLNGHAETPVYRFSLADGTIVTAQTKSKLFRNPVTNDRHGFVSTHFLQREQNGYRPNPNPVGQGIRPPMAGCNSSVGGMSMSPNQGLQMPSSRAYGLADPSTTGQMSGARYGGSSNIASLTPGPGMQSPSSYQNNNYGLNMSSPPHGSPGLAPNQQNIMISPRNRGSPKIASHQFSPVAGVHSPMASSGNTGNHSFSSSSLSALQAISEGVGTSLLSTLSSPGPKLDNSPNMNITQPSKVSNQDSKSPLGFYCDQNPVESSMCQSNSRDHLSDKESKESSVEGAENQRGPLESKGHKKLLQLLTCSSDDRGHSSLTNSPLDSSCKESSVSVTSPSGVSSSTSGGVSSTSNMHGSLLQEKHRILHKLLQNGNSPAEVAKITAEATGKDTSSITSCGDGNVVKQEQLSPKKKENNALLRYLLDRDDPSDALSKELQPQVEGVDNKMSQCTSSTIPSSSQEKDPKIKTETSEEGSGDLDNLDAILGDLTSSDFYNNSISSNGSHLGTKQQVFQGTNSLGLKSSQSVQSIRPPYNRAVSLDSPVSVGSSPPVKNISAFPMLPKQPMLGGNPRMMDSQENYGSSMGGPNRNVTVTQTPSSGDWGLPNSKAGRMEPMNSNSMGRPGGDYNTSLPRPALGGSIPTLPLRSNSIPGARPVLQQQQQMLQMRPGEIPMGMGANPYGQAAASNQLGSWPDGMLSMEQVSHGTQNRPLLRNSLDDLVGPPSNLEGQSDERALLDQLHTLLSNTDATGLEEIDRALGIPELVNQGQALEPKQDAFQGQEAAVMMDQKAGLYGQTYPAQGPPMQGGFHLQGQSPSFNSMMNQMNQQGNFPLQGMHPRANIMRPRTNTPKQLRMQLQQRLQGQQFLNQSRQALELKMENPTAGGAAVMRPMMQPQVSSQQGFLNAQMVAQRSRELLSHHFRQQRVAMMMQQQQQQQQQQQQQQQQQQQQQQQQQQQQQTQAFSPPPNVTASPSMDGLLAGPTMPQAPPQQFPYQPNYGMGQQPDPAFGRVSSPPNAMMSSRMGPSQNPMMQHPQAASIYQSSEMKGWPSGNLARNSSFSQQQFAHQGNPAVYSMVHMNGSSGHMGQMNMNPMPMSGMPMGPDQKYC

Take `C=CCn1c(C)cc(C(=O)CN2C(=O)c3ccccc3S2(=O)=O)c1C`: the inhibition in experiment [1] is 89.7% (active); in experiment [2], 74.1% (active); in experiment [3], 77.3% (active); in experiment [4], 72.7% (active); in experiment [5] it was 89% (active); in experiment [6], 91.1% (active). Also, the figures for the inhibition in experiment [7] and in experiment [8] were 90.7% (active) and 83.8% (active), respectively.
Turning to `CC1(C)CC2CC(C)(CN2S(=O)(=O)c2ccc(C(=O)Nc3ccc(S(=O)(=O)N4CCOCC4)cc3)cc2)C1` (stereo not drawn), the inhibition is 24.1% in experiment [1]; 42.4% (active) in experiment [2]; 4.08% in experiment [3]; 44.1% (active) in experiment [4]; 22.1% in experiment [5]; 53.1% (active) in experiment [6]. Moreover, the inhibition in experiment [7] was 46.4% (active); in experiment [8] it was 57.8% (active).
`Cn1nccc1C(=O)N/N=C/c1c(O)ccc2ccccc12`: the inhibition was 73.9% (active) in experiment [1]; 74.6% (active) in experiment [2]; 72% (active) in experiment [3]; 71% (active) in experiment [4]; 82.4% (active) in experiment [5]; 101% (active) in experiment [6]. For the same compound, the values for the inhibition in experiment [7] and in experiment [8] were 86.2% (active) and 71.1% (active), respectively.
For `c1cc(CNc2ccc3c(c2)OCCO3)ccn1`, the inhibition was -1.65% in experiment [1]; -11.2% in experiment [2]; -6.52% in experiment [3]; -0.58% in experiment [4]; 10% in experiment [5]; 2.45% in experiment [6]. In addition, the inhibition in experiment [7] is 14.8%; in experiment [8] it was -8.35%.
On to `COc1ccc(C(=O)Nc2cnn(Cc3ccc(Cl)cc3)c2)cc1OC`, for which the inhibition is 26.3% in experiment [1]; 52.7% (active) in experiment [2]; 23.3% in experiment [3]; 51% (active) in experiment [4]; 45% (active) in experiment [5]; 51.8% (active) in experiment [6]. Also, the inhibition in experiment [7] is 64% (active); in experiment [8], 63.1% (active).
In the case of `C#CC[N+](C)(C)CCCCCCCCCCCC`, the inhibition in experiment [1] is 29.2%; in experiment [2], 45.9% (active); in experiment [3], 33.4%; in experiment [4], 36.6% (active); in experiment [5] it was 29.7% (active); in experiment [6], 64.7% (active). Moreover, the inhibition is 65.8% (active) in experiment [7] and 59.8% (active) in experiment [8].
For `COc1cc(Cn2c3ccc(NC(=O)CCc4ccc(O)cc4)cc3c(=O)n2C)ccc1F`, the inhibition is 42.6% in experiment [1]; 61.3% (active) in experiment [2]; 31.5% in experiment [3]; 56.6% (active) in experiment [4]; 56% (active) in experiment [5]; 70.8% (active) in experiment [6]. In addition, the inhibition in experiment [7] was 69.3% (active); in experiment [8], 71.1% (active).
For `CCC(C)n1ncn(-c2ccc(N3CCN(c4ccc(O)cc4)CC3)cc2)c1=O` (stereo not drawn), the inhibition in experiment [1] is 32.4%; in experiment [2], 51.9% (active); in experiment [3] it was 20.6%; in experiment [4], 54.8% (active); in experiment [5], 63.1% (active); in experiment [6], 76.7% (active). Moreover, the inhibition was 70.8% (active) in experiment [7] and 73.1% (active) in experiment [8].
For `CCCC(=O)NC(c1ccc(Cl)cc1)c1ccc2cccnc2c1O` (stereo not drawn), the inhibition was 31% in experiment [1]; 28% in experiment [2]; 15.5% in experiment [3]; 40.2% (active) in experiment [4]; 71.8% (active) in experiment [5]; 83.3% (active) in experiment [6]. Besides, the inhibition was 74.9% (active) in experiment [7] and 74.8% (active) in experiment [8].
Regarding `O=C(O)C1CCCN1c1nc(-c2ccc(Cl)c(Cl)c2)cc(C(F)(F)F)n1` (stereo not drawn), the inhibition in experiment [1] is 53.8% (active); in experiment [2], 74.4% (active); in experiment [3] it was 48.3% (active); in experiment [4], 72.8% (active); in experiment [5], 74.5% (active); in experiment [6], 97.4% (active). In addition, the inhibition in experiment [7] was 91.4% (active); in experiment [8], 78.2% (active).
For `Cc1ccc(-c2cn(-c3ccccc3)c3[n+]2CCCS3)cc1`, the inhibition in experiment [1] was 1.67%; in experiment [2], 27.5%; in experiment [3], 9.91%; in experiment [4] it was 19.5%; in experiment [5], 24.4% and 12.1%; in experiment [6], 80.1% (active) and 61.7% (active). Further, the inhibition is 61.2% (active) and 59.6% (active) in experiment [7]; 64.2% (active) and 56.1% (active) in experiment [8].
As for `COc1ccc(/C=C/c2cc(-c3ccc(C)cc3)o[n+]2C)cc1`, the inhibition is 65.6% (active) in experiment [1]; 74.6% (active) in experiment [2]; 56.2% (active) in experiment [3]; 71.5% (active) in experiment [4]; 62.3% (active) in experiment [5]; 98.9% (active) in experiment [6]. Besides, the inhibition was 89.8% (active) in experiment [7] and 83.6% (active) in experiment [8].
Regarding `O=C(NC(NC(=S)N1CCOCC1)C(Cl)(Cl)Cl)c1ccc(Cl)cc1` (stereo not drawn), the inhibition was 30.4% in experiment [1]; 18.7% in experiment [2]; 23% in experiment [3]; 15% in experiment [4]; 47.4% (active) in experiment [5]; 53.2% (active) in experiment [6]. For the same compound, the inhibition was 50.2% (active) in experiment [7] and 20.3% in experiment [8].
Consider `CC(=O)N(/N=C1\Sc2ccccc2C1=O)c1ccc(C)cc1C`, for which the inhibition is 54.1% (active) in experiment [1]; 37.7% (active) in experiment [2]; 2.03% in experiment [3]; 25.4% (active) in experiment [4]; -1.06% in experiment [5]; 11.9% in experiment [6]. Moreover, the inhibition in experiment [7] was 48.8% (active); in experiment [8] it was -16.6%.
`CC(=O)Nc1ccc(SCC(=O)c2cc(C)n(Cc3cccs3)c2C)cc1`: the inhibition in experiment [1] was 52.1% (active); in experiment [2], 40.1% (active); in experiment [3] it was -1.59%; in experiment [4], 5.47%; in experiment [5], -55.3%; in experiment [6] it was -90.8%. Moreover, the inhibition in experiment [7] was -25.9%; in experiment [8] it was -31.9%.
For the compound `CCN1/C(=C/c2ccc3cc(C)ccc3[n+]2CC)Sc2cc(C)c(C)cc21`, the inhibition in experiment [1] is 38.9%; in experiment [2] it was 65.4% (active); in experiment [3], 18.8%; in experiment [4], 58.4% (active); in experiment [5] it was 55.6% (active); in experiment [6], 87.4% (active). In addition, the inhibition in experiment [7] is 83.1% (active); in experiment [8], 75.5% (active).
